# Bioassay records as filed in PubChem.
# Methyltransferases – Primary Screen for Target Class Profiling of Small Molecule Inhibitors of Methyltransferases. calls only at 40 µM. 25,000 tested, 3.9% active. purified enzyme, MTase-Glo SAH luminescence; stronger effect = lower value; call rule not given here
#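 Each enzyme was reacted with SAM and its substrate, with compounds tested once at 40 uM; SAH formed was read by MTase-Glo luminescence.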
# Starred values were filed as active, the others as inactive; i = inactive; + = active, no number; ! = not active in a repeat. This excerpt belongs to a sample that is enriched for hits. % is scaled to controls: 0 for no effect and ±100 for the full control effect.
SMILES,Methyltransferases
O=C(O)c1cc(-c2c(-c3ccccc3)nn3ccccc23)n[nH]c1=O,i
CCOC(=O)c1cc2n(n1)CC(C)(C(=O)NC1CCCCCC1)N(c1ccc(Cl)cc1C)C2=O (stereo not drawn),i
Cc1cc(Cl)ccc1NC1CN(C(=O)OC(C)(C)C)C1,i
COC(=O)c1ncn2c1C(=O)N(C(C)c1ccccc1)C(C)(C(=O)NC1CCCCCC1)C2 (stereo not drawn),i
O=C(c1ccco1)N1CCCCC1c1nc(C2CC2)n[nH]1 (stereo not drawn),i
Cc1ccc(Cn2c(=O)c3ccc(C(=O)NC(C)C)cc3n3c(=O)n(Cc4ccccc4C)nc23)cc1,i
CCCOc1ccc(CN2C(=O)c3cc4occc4n3CC2(C)C(=O)NC2CCC(C)CC2)cc1 (stereo not drawn),i
Cn1c(=O)c2ccc(C(=O)NC3CCCCC3)cc2n2c(=O)n(CC(=O)NC3CCCCC3)nc12,i
COc1ccc(OC)c(S(=O)(=O)N2CCC(n3c(C)cnc3C3CC3)CC2)c1,i
CC1(C(=O)NC2CCCCCCC2)Cn2c(cc3sccc32)C(=O)N1Cc1ccc(Cl)cc1 (stereo not drawn),i
Nc1ncnc2c1ncn2C1CCCC1,i
CN1CCN(C(=O)c2ccc(Nc3nccc(-c4cccs4)n3)cc2Cl)CC1,+
CN1C(=O)c2cc(C(=O)N3CCC(C(N)=O)CC3)nn2CC1(C)C(=O)NC1CCCCCC1 (stereo not drawn),i
CC1(C(=O)NCc2ccccc2)Cn2nc(-c3ccccc3)cc2C(=O)N1c1ccc2c(c1)OCCO2 (stereo not drawn),i
CCN(CC)CCCCCCNc1cc(OC)cc2c(C)ccnc12,+
COc1ccc(CNC(=O)Cn2nc3n(CCCOC(C)C)c(=O)c4ccccc4n3c2=O)cc1,i
CCCN1C(=O)c2c(C(=O)NCCc3ccc(Cl)cc3)ncn2CC1(C)C(=O)NC1CCCC1 (stereo not drawn),i
COc1ccccc1CN1C(=O)c2cc(C(C)(C)C)nn2CC1(C)C(=O)NC1CCCCCC1 (stereo not drawn),i
Clc1cccc(-c2nnn3c2nc(NCc2ccc4c(c2)OCO4)c2ccccc23)c1,i
CC12CCC3C1C(c1c(cc(O)c(C(=O)c4ccccc4)c1O)O2)C3(C)C (stereo not drawn),+
O=C1c2ccccc2C(=O)c2cc(S(=O)(=O)NC3CCCCC3)ccc21,i
O=c1c2ccccc2n2c(-c3ccc(Br)cc3)nnc2n1CCc1ccccc1,i
CN1CCC2(C1)CN(Cc1ccccc1)c1ccc(C(=O)N3CCOCC3)cc12 (stereo not drawn),i
COc1ccc(C(C)NC(=O)c2c(C)sc3ccn(C)c(=O)c23)cc1 (stereo not drawn),i
CCOC(=O)c1cc2n(n1)CC(C)(C(=O)NC1CCCCCC1)N(Cc1cccc(C)c1)C2=O (stereo not drawn),i
SMILES,Methyltransferases
CCC1(CO)CCCN(CCCOc2ccc(C(N)=O)cc2)C1 (stereo not drawn),i
Cc1ccc(Cn2c(=O)c3ccccc3n3c(CCC(=O)NC4CCN(Cc5ccccc5)CC4)nnc23)cc1,i
Cc1ccccc1CSc1nnc2n(C)c(=O)c3ccc(C(=O)NC4CCCC4)cc3n12,i
COC(=O)c1cc2n(n1)CC(C)(C(=O)NC1CCCCCC1)N(c1ccc(C)cc1)C2=O (stereo not drawn),i
Cc1ccc(NC(=O)N2CCn3c(C)ccc3C2C(C)C)c(C)c1 (stereo not drawn),i
Cc1ccc(Cn2c(=O)c3ccccc3n3c(CCC(=O)N4CCC(N5CCCCC5)CC4)nnc23)cc1,+
CCCn1cnc2c1CN(S(=O)(=O)c1ccc(F)cc1)[C@H](C(=O)OC)C2,i
CC1(C(=O)NC2CCCC2)Cn2c(ccc2-c2ccco2)C(=O)N1c1ccc2c(c1)OCCO2 (stereo not drawn),i
COc1cccc(Nc2ncc3c(n2)C(C)(C(=O)N2CCN(c4ccccn4)CC2)CC3)c1 (stereo not drawn),i
Oc1ccc(CNc2ccccc2F)c2cccnc12,+
CC1(C(=O)NC2CCCCCCC2)Cn2c(cc3sccc32)C(=O)N1CCN1CCOCC1 (stereo not drawn),i
COc1ccc(C(=O)N(CCC(C)C)Cc2nc(C)c(C)n2Cc2ccccc2C)c(OC)c1,+
COc1ccc(CN2C(=O)c3cc4occc4n3CC2(C)C(=O)NC2CCC(C)CC2)cc1 (stereo not drawn),i
CCN1CCN(c2ccc(Nc3ccc(-c4ccc(C(N)=O)cc4)n4ncnc34)cc2)CC1,+
Cc1cccc(CCNC(=O)c2cc3n(n2)CC(C)(C(=O)NCc2ccc(F)cc2)N(C)C3=O)c1 (stereo not drawn),i
CC1CCN(C(c2ccc(F)cc2)c2ccc(C(C)C(=O)O)cc2-c2ccc(C(F)(F)F)cc2)CC1 (stereo not drawn),+
CC(C)OCCCn1c(=O)c2ccccc2n2c(CCC(=O)Nc3ccccc3)nnc12,i
O=C(Cn1ccc2cc(S(=O)(=O)N3CCCCC3)ccc21)NCCCN1CCCC1,i
CC1(C)CCC(C)(C)c2cc(C#Cc3ccc(C(=O)O)cc3)ccc21,+
Cc1ccc(C(=O)Cn2nc3n(CC(C)C)c(=O)c4ccccc4n3c2=O)c(C)c1,i
Cc1ccc(Cn2c(=O)c3ccccc3n3c(=O)n(CC(=O)Nc4ccc(C)c(C)c4)nc23)cc1,i
CCOC(=O)c1cc2n(n1)CC(C)(C(=O)NCCCOC)N(c1ccc(C)c(Cl)c1)C2=O (stereo not drawn),i
Cc1ccccc1CN1C(=O)c2cc3occc3n2CC1(C)C(=O)NC1CCC(C)CC1 (stereo not drawn),i
COc1ccc(CC(NC(C)=O)C(=O)O)cc1 (stereo not drawn),+
O=C(Nc1ccc(OC(F)(F)F)cc1)c1sccc1NCc1ccnc2ccccc12,i
SMILES,Methyltransferases
Clc1ccc(Cn2c(CN3CCCC3)nc3ccccc32)cc1,i
CC1CCCCC1NC(=O)C1(C)Cn2c(cc3occc32)C(=O)N1CCc1ccc(Cl)cc1 (stereo not drawn),i
NC(=NCCCCCCN=C(N)/N=C(\N)Nc1ccc(Cl)cc1)/N=C(\N)Nc1ccc(Cl)cc1,+
CN1C(=O)c2cc(C(=O)NCCCN3CCCC3)nn2CC1(C)C(=O)NCc1ccccc1 (stereo not drawn),i
N#Cc1cccc(-c2c[nH]c3ncnc(N4CCOCC4)c23)c1,+
Cc1cnc(C(=O)NCCc2ccc(S(=O)(=O)NC(=O)NC3CCCCC3)cc2)cn1,i
CCCNC(=O)Nc1ccc(Oc2ncnc3cc(OC)c(OC)cc23)cc1Cl,i
COc1cccc(CNC(=O)c2cc3n(n2)CC(C)(C(=O)NC2CCCC2)N(C)C3=O)c1OC (stereo not drawn),i
CC(C)c1ccc(N2C(=O)c3ccccc3CC2(C)C(=O)NCc2ccccc2)cc1 (stereo not drawn),i
O=C1c2cc3occc3n2CC(C(=O)NC2CCCCCCC2)(c2ccccc2)N1Cc1cccc(F)c1 (stereo not drawn),i
Cc1ccc(C)c(N2C(=O)c3cc4occc4n3CC2(C)C(=O)NC2CCCCC2)c1 (stereo not drawn),i
COc1ccc(NC(=O)N2CCc3c2ccc2ccccc32)cc1N1CCN(C)CC1,i
